PubChem BioAssay AID1159580 (chemical genetic matrix, 2015)
Where “and” joins values, the source holds several entries; their conditions need not be identical. Identical values can stand only once. In all, about 5,500 compounds went through this assay and about 2,000 (36%) were called active. Not shown: some 18% with an inconclusive outcome. Cut-off read from the data, not from the text of the source: active = normalized growth mostly below about 0.91 (no sharp cut-off); inconclusive = no clear call, values can overlap the other calls; inactive = mostly above about 0.92. This is one part of the list.

Test: chemical genetic growth profiling, strain panel (AID 1159580);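 note: tested at 20 µM; growth read once vehicle control cultures reached saturation at 30 °C; 1 = growth at the plate median or of vehicle wells; lower values mean less growth of the strain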
Conditions: S. cerevisiae deletion strains, growth OD

Measured: normalized growth

Oc1ccc(Cl)cc1
inactive: locus YAL013W, strain DEP1, hits give low values 0.992 | locus YAL021C, strain ccr4, hits give low values 1.01 | locus YAL026C, strain drs2, hits give low values 1.03 | locus YAL030W, strain snc1, hits give low values 1.01 | locus YBL061C, strain skt5, hits give low values 1.01 | locus YBR009C, strain hhf1, hits give low values 1.01 | locus YBR021W, strain FUR4, hits give low values 0.971 | locus YBR023C, strain chs3, hits give low values 1.01 | locus YBR171W, strain sec66, hits give low values 1.02 | locus YBR229C, strain ROT2, hits give low values 0.986 | locus YBR231C, strain swc5, hits give low values 1 | locus YBR279W, strain paf1, hits give low values 1.01 | locus YCL011C, strain gbp2, hits give low values 1.01 | locus YCL016C, strain dcc1, hits give low values 1.02 | locus YCL029C, strain bik1, hits give low values 0.976 | locus YCL061C, strain MRC1, hits give low values 1.02 | locus YCL069W, strain vba3, hits give low values 1.01 | locus YCR088W, strain abp1, hits give low values 1.01 | locus YDL005C, strain med2, hits give low values 1.01 | locus YDL035C, strain GPR1, hits give low values 0.987 | locus YDL040C, strain nat1, hits give low values 1.01 | locus YDL074C, strain BRE1, hits give low values 1.01 | locus YDL101C, strain DUN1, hits give low values 0.985 | locus YDL134C, strain PPH21, hits give low values 0.975 | locus YDL185W, strain tfp1, hits give low values 0.98 | locus YDL192W, strain arf1, hits give low values 0.977 | locus YDR001C, strain nth1, hits give low values 1.01 | locus YDR069C, strain doa4, hits give low values 0.992 | locus YDR101C, strain arx1, hits give low values 0.973 | locus YDR137W, strain rgp1, hits give low values 1.04 | locus YDR159W, strain sac3, hits give low values 0.981 | locus YDR162C, strain NBP2, hits give low values 0.995 | locus YDR195W, strain ref2 1.02 | locus YDR297W, strain sur2, hits give low values 1.01 | locus YDR318W, strain mcm21, hits give low values 0.977 | locus YDR334W, strain swr1, hits give low values 1.01 | locus YDR335W, strain msn5, hits give low values 1 | locus YDR388W, hits give low values 0.962 | locus YDR392W, strain spt3, hits give low values 0.956 | locus YDR502C, strain sam2, hits give low values 0.979 | locus YEL003W, strain gim4, hits give low values 1.01 | locus YEL037C, strain rad23, hits give low values 1.01 | locus YEL061C, strain CIN8 (second series), hits give low values 1.01 | locus YEL061C, strain CIN8, hits give low values 0.993 | locus YER015W, strain faa2, hits give low values 1.01 | locus YER016W, strain bim1, hits give low values 0.997 | locus YER110C, hits give low values 0.973 | locus YER111C, strain swi4, hits give low values 1.01 | locus YER155C, strain BEM2 (second series), hits give low values 1.02 | locus YER155C, strain BEM2, hits give low values 0.987 | locus YER167W, strain BCK2, hits give low values 0.984 | locus YFR010W, strain ubp6, hits give low values 1 | locus YGL078C, strain dbp3, hits give low values 0.978 | locus YGL086W, strain mad1, hits give low values 1 | locus YGL167C, strain pmr1, hits give low values 1 | locus YGL173C, strain kem1, hits give low values 1 | locus YGL227W, strain vid30, hits give low values 1.01 | locus YGL240W, strain doc1, hits give low values 1 | locus YGL248W, strain PDE1, hits give low values 0.991 | locus YGL253W, strain hxk2, hits give low values 1.02 | locus YGR135W, strain pre9, hits give low values 0.978 | locus YGR229C, strain SMI1, hits give low values 0.996 | locus YGR252W, strain gcn5, hits give low values 1.05 | locus YHR013C, strain ard1, hits give low values 1.03 | locus YHR027C, strain rpn1, hits give low values 1.01 | locus YHR030C, strain SLT2, hits give low values 0.99 and 0.965 | locus YHR079C, strain IRE1 (second series), hits give low values 0.966 | locus YHR079C, strain IRE1, hits give low values 0.966 | locus YHR094C, strain hxt1, hits give low values 0.974 | locus YHR129C, strain ARP1, hits give low values 0.998 | locus YHR142W, strain chs7, hits give low values 1.02 | locus YHR200W, strain rpn10, hits give low values 0.98 | locus YIL066C, strain RNR3, hits give low values 0.992 | locus YIL073C, strain SPO22, hits give low values 0.942 | locus YIL125W, strain kgd1, hits give low values 0.975 | locus YIR030C, strain dcg1, hits give low values 0.98 | locus YJL092W, strain hpr5, hits give low values 1.02 | locus YJL095W, strain BCK1 (second series), hits give low values 1.01 | locus YJL095W, strain BCK1, hits give low values 1.01 and 0.962 | locus YJL115W, strain asf1, hits give low values 1.02 | locus YJL129C, strain trk1, hits give low values 0.99 | locus YJL134W, strain LCB3, hits give low values 0.991 | locus YJL154C, strain vps35, hits give low values 1.01 | locus YJL164C, strain tpk1, hits give low values 1 | locus YJL166W, strain qcr8, hits give low values 1.02 | locus YJL168C, strain set2, hits give low values 0.978 | locus YJL187C, strain SWE1 (second series), hits give low values 0.986 | locus YJL187C, strain SWE1, hits give low values 1.02 | locus YJR043C, strain POL32, hits give low values 1 | locus YJR066W, strain TOR1, hits give low values 0.934
